The source of these data is PMC8384837, “Expanding the binding specificity for RNA recognition by a PUF domain”.

Numbering of substitutions follows the chain as printed.

Common to all, as to experiment: yeast three-hybrid, YBZ-1, SC-Leu-His + 0.5 mM 3-AT, 4 days
Holding throughout (conditions): tags: N-Gal4 AD-HA kept; label: inside an RPR1-promoter hybrid RNA with tandem MS2 sites; ssRNA

Assay [1] deals with PUM1 PUF domain R1-KQR (Homo sapiens, UniProt Q14671 828-1176, S863K;R864Q;Q867R). In short, it runs like this: (§1)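 Repeat regions from input (SC-Leu) and selection (SC-Leu-His + 0.5 mM 3-AT) plates were PCR-amplified and Illumina-sequenced after four days of growth. The cells were strain YBZ-1 with a LexA–MS2 coat fusion and a HIS3 reporter, co-expressing Pumilio-1 PUF domain libraries and matching RNA elements from a centromeric plasmid. The interaction score is the log change in variant frequency from input to selection, taken in log2 with a pseudocount of 1 for absent variants.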

Assay [2] concerns the target PUM1 PUF domain R1-YIR (Homo sapiens, UniProt Q14671 828-1176, S863Y;R864I;Q867R). Summed up:
as §1

The target of assay [3] is PUM1 PUF domain R5-KAL (Homo sapiens, UniProt Q14671 828-1176, C1007K;R1008A;Q1011L). In short, it runs like this: as §1
Assay [4] has as its target PUM1 PUF domain R5-NIA (Homo sapiens, UniProt Q14671 828-1176, C1007N;R1008I;Q1011A). In short, it runs like this:
as §1

For assay [5], the target named is PUM1 PUF domain R5-RFS (Homo sapiens, UniProt Q14671 828-1176, C1007R;R1008F;Q1011S). Summed up:
as §1

Assay [6] concerns the target PUM1 PUF domain R5-FHG (Homo sapiens, UniProt Q14671 828-1176, C1007F;R1008H;Q1011G). Summed up: as §1
The target of assay [7] is PUM1 PUF domain R3-GHG (Homo sapiens, UniProt Q14671 828-1176, C935G;R936H;Q939G). In short, it runs like this:
as §1

Assay [8] has as its target PUM1 PUF domain R2-VYP (Homo sapiens, UniProt Q14671 828-1176, N899V;Q903P). Summed up:
as §1

In assay [9] the target is PUM1 PUF domain R1-NFH (Homo sapiens, UniProt Q14671 828-1176, S863N;R864F;Q867H). Summed up:
as §1

Assay [10] has as its target PUM1 PUF domain R4-FNL (Homo sapiens, UniProt Q14671 828-1176, N971F;H972N;Q975L). Summed up:
as §1

Assay [11] concerns the target PUM1 PUF domain R4-AWP (Homo sapiens, UniProt Q14671 828-1176, N971A;H972W;Q975P). Summed up:
as §1

For assay [12], the target named is PUM1 PUF domain R7-RMR (Homo sapiens, UniProt Q14671 828-1176, S1079R;N1080M;E1083R). In short, it runs like this: as §1
The target in assay [13] is PUM1 PUF domain R3-PRE (Homo sapiens, UniProt Q14671 828-1176, C935P;Q939E). Summed up: as §1
The target of assay [14] is T1, PUM1 PUF domain R6-RWR (Homo sapiens, UniProt Q14671 828-1176, N1043R;Y1044W;Q1047R).
T1 sequence: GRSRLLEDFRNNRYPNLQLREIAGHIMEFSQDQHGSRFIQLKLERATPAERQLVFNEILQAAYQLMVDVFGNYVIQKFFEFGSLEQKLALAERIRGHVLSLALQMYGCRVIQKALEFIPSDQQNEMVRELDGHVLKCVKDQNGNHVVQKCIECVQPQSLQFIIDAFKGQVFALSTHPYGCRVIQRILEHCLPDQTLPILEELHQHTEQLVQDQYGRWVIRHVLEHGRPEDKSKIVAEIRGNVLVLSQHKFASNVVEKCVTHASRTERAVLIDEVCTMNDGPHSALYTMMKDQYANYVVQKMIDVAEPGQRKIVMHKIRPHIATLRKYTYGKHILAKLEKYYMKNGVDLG
Summed up: as §1

Assay [15] concerns the target T2, PUM1 PUF domain R6-KWV (Homo sapiens, UniProt Q14671 828-1176, N1043K;Y1044W;Q1047V).
T2 sequence: T1 sequence with R216K, R220V
In short, it runs like this:
as §1

The target of assay [16] is T3, PUM1 PUF domain R6-HFT (Homo sapiens, UniProt Q14671 828-1176, N1043H;Y1044F;Q1047T).
T3 sequence: T1 sequence with R216H, W217F, R220T
In short, it runs like this:
as §1

For assay [17], the target named is PUM1 PUF domain R5-SEQ (Homo sapiens, UniProt Q14671 828-1176, C1007S;R1008E). Summed up: as §1
In assay [18] the target is PUM1 PUF domain R8-LHK (Homo sapiens, UniProt Q14671 828-1176, N1122L;Y1123H;Q1126K). In short, it runs like this: as §1
In assay [19] the target is PUM1 PUF domain R7-CWP (Homo sapiens, UniProt Q14671 828-1176, S1079C;N1080W;E1083P). Summed up: as §1
Assay [20] deals with PUM1 PUF domain R7-RTC (Homo sapiens, UniProt Q14671 828-1176, S1079R;N1080T;E1083C). Summed up: as §1

Turning to “GGCUAGAACUAGUGGAUCCCCCGGCGCCCGGCGGCUCGAGCCCGGGUAAGUGUAAAUCGUCUGCAUGCCGCCGGGCGCCAUGCCUGCAGGUCGACUCUAGAAAACAUG”, the binding signal in assay [1] was 5.28 log2 enrichment (interaction score); in assay [2] it was 6.92 log2 enrichment (interaction score).
Take “GGCUAGAACUAGUGGAUCCCCCGGCGCCCGGCGGCUCGAGCCCGGGUAAGUGUUAAUAGUCUGCAUGCCGCCGGGCGCCAUGCCUGCAGGUCGACUCUAGAAAACAUG”: the binding signal was 3.43 log2 enrichment (interaction score) in assay [3], 4.96 log2 enrichment (interaction score) in [4], 5.12 log2 enrichment (interaction score) in [5] and 3.39 log2 enrichment (interaction score) in assay [6].
Regarding “GGCUAGAACUAGUGGAUCCCCCGGCGCCCGGCGGCUCGAGCCCGGGUAAGUGUAAUUAGUCUGCAUGCCGCCGGGCGCCAUGCCUGCAGGUCGACUCUAGAAAACAUG”, in [7], the binding signal is 1.43 log2 enrichment (interaction score).
Turning to “GGCUAGAACUAGUGGAUCCCCCGGCGCCCGGCGGCUCGAGCCCGGGUAAGUGUAAAAAGUCUGCAUGCCGCCGGGCGCCAUGCCUGCAGGUCGACUCUAGAAAACAUG”, in [8], the binding signal is 3.97 log2 enrichment (interaction score).
Take “GGCUAGAACUAGUGGAUCCCCCGGCGCCCGGCGGCUCGAGCCCGGGUAAGUGUAAAUUGUCUGCAUGCCGCCGGGCGCCAUGCCUGCAGGUCGACUCUAGAAAACAUG”: the binding signal is 3.4 log2 enrichment (interaction score) in [9] and 4.41 log2 enrichment (interaction score) in [2].
In the case of “GGCUAGAACUAGUGGAUCCCCCGGCGCCCGGCGGCUCGAGCCCGGGUAAGUGUAUAUAGUCUGCAUGCCGCCGGGCGCCAUGCCUGCAGGUCGACUCUAGAAAACAUG”, the binding signal in assay [10] is 3.56 log2 enrichment (interaction score); in assay [11] it was 6.43 log2 enrichment (interaction score).
For the sequence “GGCUAGAACUAGUGGAUCCCCCGGCGCCCGGCGGCUCGAGCCCGGGUAAGUCUAAAUAGUCUGCAUGCCGCCGGGCGCCAUGCCUGCAGGUCGACUCUAGAAAACAUG”, the binding signal in assay [12] was 2.46 log2 enrichment (interaction score).
Turning to “GGCUAGAACUAGUGGAUCCCCCGGCGCCCGGCGGCUCGAGCCCGGGUAAGUGUCAAUAGUCUGCAUGCCGCCGGGCGCCAUGCCUGCAGGUCGACUCUAGAAAACAUG”, the binding signal was 3.48 log2 enrichment (interaction score) in assay [3], 5.34 log2 enrichment (interaction score) in assay [5] and 2.68 log2 enrichment (interaction score) in assay [6].
With “GGCUAGAACUAGUGGAUCCCCCGGCGCCCGGCGGCUCGAGCCCGGGUAAGUGUAAAUAGUCUGCAUGCCGCCGGGCGCCAUGCCUGCAGGUCGACUCUAGAAAACAUG”, the binding signal in assay [13] was 3.66 log2 enrichment (interaction score); in assay [7] it was 3.44 log2 enrichment (interaction score); in assay [14], 6.07 log2 enrichment (interaction score); in assay [5], 2.61 log2 enrichment (interaction score); in assay [2] it was 3.77 log2 enrichment (interaction score); in assay [15] it was 6.02 log2 enrichment (interaction score). The binding signal in assay [16] was 3.78 log2 enrichment (interaction score).
As to “GGCUAGAACUAGUGGAUCCCCCGGCGCCCGGCGGCUCGAGCCCGGGUAAGUGUGAAUAGUCUGCAUGCCGCCGGGCGCCAUGCCUGCAGGUCGACUCUAGAAAACAUG”, the binding signal is 3.78 log2 enrichment (interaction score) in assay [17] and 1.78 log2 enrichment (interaction score) in assay [5].
Take “GGCUAGAACUAGUGGAUCCCCCGGCGCCCGGCGGCUCGAGCCCGGGUAAGUGUAAGUAGUCUGCAUGCCGCCGGGCGCCAUGCCUGCAGGUCGACUCUAGAAAACAUG”: the binding signal in [13] was 4.92 log2 enrichment (interaction score); in [7], 1.95 log2 enrichment (interaction score).
As to “GGCUAGAACUAGUGGAUCCCCCGGCGCCCGGCGGCUCGAGCCCGGGUAAGUGAAAAUAGUCUGCAUGCCGCCGGGCGCCAUGCCUGCAGGUCGACUCUAGAAAACAUG”, the binding signal in assay [14] was 4.83 log2 enrichment (interaction score).
Take “GGCUAGAACUAGUGGAUCCCCCGGCGCCCGGCGGCUCGAGCCCGGGUAAGCGUAAAUAGUCUGCAUGCCGCCGGGCGCCAUGCCUGCAGGUCGACUCUAGAAAACAUG”: the binding signal in assay [18] is 3.29 log2 enrichment (interaction score).
As for “GGCUAGAACUAGUGGAUCCCCCGGCGCCCGGCGGCUCGAGCCCGGGUAAGUGUACAUAGUCUGCAUGCCGCCGGGCGCCAUGCCUGCAGGUCGACUCUAGAAAACAUG”, the binding signal in assay [10] is 1.89 log2 enrichment (interaction score); in [11], 5.02 log2 enrichment (interaction score).
On to “GGCUAGAACUAGUGGAUCCCCCGGCGCCCGGCGGCUCGAGCCCGGGUAAGUUUAAAUAGUCUGCAUGCCGCCGGGCGCCAUGCCUGCAGGUCGACUCUAGAAAACAUG”, for which the figures for the binding signal in [19], in [12] and in [20] were 4.38 log2 enrichment (interaction score), 4.78 log2 enrichment (interaction score) and 3.51 log2 enrichment (interaction score), respectively.
On to “GGCUAGAACUAGUGGAUCCCCCGGCGCCCGGCGGCUCGAGCCCGGGUAAGUGGAAAUAGUCUGCAUGCCGCCGGGCGCCAUGCCUGCAGGUCGACUCUAGAAAACAUG”, for which the binding signal in assay [14] is 1.16 log2 enrichment (interaction score).
“GGCUAGAACUAGUGGAUCCCCCGGCGCCCGGCGGCUCGAGCCCGGGUAAGUGCAAAUAGUCUGCAUGCCGCCGGGCGCCAUGCCUGCAGGUCGACUCUAGAAAACAUG”: the binding signal in assay [14] is 1.4 log2 enrichment (interaction score).
